# ATXN viability = Viability Counterscreen for Primary qHTS for Inhibitors of ATXN expression. S2 cells (HEK-293 line with an ATXN2-luciferase reporter) viability, CellTiter-Fluor protease fluorescence, 24 h. 400,000 compounds, 0.49% hits. AID 651635, 2014. Potency, µM (highest dose often 56.7 µM), usual class: cytotoxic; also: potency is read from the fitted curve at half-maximal effect; nearly all actives have a fitted effect of over 40% in size
# DRD3 agonist = qHTS of D3 Dopamine Receptor Agonist: qHTS. D(3) dopamine receptor (Homo sapiens), P35462. D3R DiscoveRx beta-arrestin cells, luminescence, 90 min. max activation, %. 410,000 compounds, 0.58% hits. AID 652048, 2013; in the data active = max activation above about 30%; also: 0% is about no effect
# Target sequence (P35462 whole entry, looked up): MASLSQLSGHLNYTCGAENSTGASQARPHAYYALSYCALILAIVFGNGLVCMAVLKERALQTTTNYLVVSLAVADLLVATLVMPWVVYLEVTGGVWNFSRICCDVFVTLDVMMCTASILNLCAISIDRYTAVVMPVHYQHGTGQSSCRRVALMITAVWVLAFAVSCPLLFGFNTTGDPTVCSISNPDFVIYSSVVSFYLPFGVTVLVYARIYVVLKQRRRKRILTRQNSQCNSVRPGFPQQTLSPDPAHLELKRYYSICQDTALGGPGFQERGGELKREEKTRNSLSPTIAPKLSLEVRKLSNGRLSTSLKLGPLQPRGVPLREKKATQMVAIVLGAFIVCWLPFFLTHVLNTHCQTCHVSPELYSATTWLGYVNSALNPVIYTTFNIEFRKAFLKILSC
#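 Cells at 1500/well, incubated overnight, then treated with pinned compounds (dopamine as control) for 90 min at 37 degrees C. DiscoveRx reagent added for 30 - 60 minutes at room temperature; luminescence read.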
# IL1B secr inh = qHTS for Inhibitors of Inflammasome Signaling: IL-1-beta AlphaLISA Primary Screen. THP-1 LPS/ATP IL-1B secretion, AlphaLISA, 16 h; stronger effect = lower value. activity change, % at 57.5 µM. 360,000 compounds, 4.7% hits. AID 743279, 2014; in the data active = activity change below about -50%; inconclusive = mostly about -30% to -49%; also: % is scaled to controls: 0 for no effect and ±100 for the full control effect
#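 THP-1 cells pretreated 1 hr with compounds (up to 57.5 uM final), then stimulated with LPS (250 ng/mL final) plus ATP (1.25 mM final); secreted IL-1B measured by AlphaLISA after 16 hr, decreased signal indicating inhibition.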
# DRD3 antagonist = qHTS of D3 Dopamine Receptor Antagonist: qHTS. 360,000 compounds, 2.5% hits. max response, negative = inhibition, %. D3R cells, DiscoveRx beta-arrestin luminescence, antagonist mode; stronger effect = lower value. AID 652054, 2013; in the data active = max response below about -50%; inconclusive = no clear call, values can overlap the other calls; also: % is scaled to controls: 0 for no effect and ±100 for the full control effect
#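 Cells expressing the human receptor were seeded at 1500 cells/well, incubated overnight at 37 degrees C in 5% CO2, then exposed to library compounds with dopamine controls for 90 minutes at 37 degrees C before luminescent detection.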
# a7 integrin act = qHTS for Activators of Integrin-Mediated Alleviation for Muscular Dystrophy; alpha7betagal myoblasts, beta-gal FDG fluorescence, 48 h; Potency, µM (highest dose often 38.3 µM), for inactives: top-dose activation, hits mostly activators; 350,000 compounds, 0.064% hits;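 also: potency is read from the fitted curve at half-maximal effect; 100% = response of the positive control SU9516; nearly all actives have a fitted effect of over 60% in size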
#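 alpha7betagal+/- myoblasts (passage 13, 250/well) treated 48 h at 37C with compounds at 1:260 dilution of DMSO stock. Lysed, then beta-galactosidase activity read as FDG fluorescence (ex 480/em 540) after 30 min, with pre-read for autofluorescence.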
# ATXN2 expr inh = Primary qHTS for Inhibitors of ATXN expression; HEK-293 ATXN2-luciferase reporter, luminescence, 24 h; Potency, µM (titrated, usually from 57 µM), inactives show at the top dose activity change, negative = inhibition, usual class: inhibitors; 360,000 compounds, 0.72% hits; AID 1745845, 2022; also: potency is read from the fitted curve at half-maximal effect; % is scaled to controls: 0 for no effect and ±100 for the full control effect; nearly all actives have a fitted effect of over 55% in size
#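 ATXN2-luciferase reporter cells (luciferase flanked by upstream and downstream ATXN2 gene portions) were treated 24 h at 37 °C with compounds at up to 57 uM. SteadyGlo luminescence gave expression; GF-AFC fluorescence gave viability.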
# The depositor's hits bear a star; i = inactive; ? = inconclusive; · = no result given; [ ] = remark or other dose. A selection: hits, their analogues and other compounds. The true share with any hit is near 7%. Unless noted, calls follow the shape of the dose curve; as a rule, active = well fitted curve in the direction sought with a large enough effect; inconclusive = small, poorly fitted or top-dose-only effect, or another doubt; inactive = no such curve, though single readings can be large; an effect the other way counts as inactive or inconclusive.
SMILES,ATXN viability,DRD3 agonist,IL1B secr inh,DRD3 antagonist,a7 integrin act,ATXN2 expr inh
O=C(O)c1c(Cl)c(Cl)c(Cl)c(Cl)c1C(=O)N1CCCC1,i,-2.1,14.4,15.5,-14.0%,4.0%
COc1cc(CN(C)CC2CCCN(CCc3ccccc3F)C2)cc(Cl)c1OC (stereo not given),17.8µM*,-12.9,-83.8*,-27.7,-12.7%,?
CCc1cc[n+](C2=C([O-])c3ccccc3C(=O)/C2=N\S(=O)(=O)c2cccs2)cc1,?,-17.7,-85.9*,-5.5,0.0%,?
COC(=O)c1sc2nc(C)cc(C)c2c1N,i,-4.9,-24.1,24.4,13.6%,8.6%
O=C(NCc1ccccc1)c1cc(C2CCCN(C(=O)c3cccs3)C2)on1 (stereo not given),i,5.7,-13.2,13.8,·,-6.8%
COCCNC(=O)c1cnn2c(C(F)F)cc(-c3ccccc3)nc12,i,1.1,1.6,0.8,1.2%,-20.6%
NC(=O)[C@@H]1CCCN1C(=O)[C@@H](Cc1cnc[nH]1)NC(=O)[C@@H]1CCC(=O)N1,i,-11.7,14.0,8.6,24.1%,0.7%
COc1ccc(/C=C2\CCC(C3CCCC3)C2=O)cc1Cn1cccn1 (stereo not given),?,5.4,-80.2*,-16.4,-27.9%,3.7%
O=C(O)CN1C(=O)C(=O)N(Cc2ccc(Cl)cc2Cl)C1=O,i,2.5,13.9,-27.4,-4.8%,-9.5%
COc1ccc(CNc2ncnc3c2[nH]c2ccccc23)cc1,i,-5.4,-107.9*,-5.0,0.0%,?
CC1CCCCC12NC(=O)N(CC(=O)Nc1ccc(Cl)c(S(=O)(=O)N3CCOCC3)c1)C2=O (stereo not given),i,6.9,24.3,-6.9,-44.6%,-12.0%
CCCC1(c2ccccc2)NC(=O)N(CC(=O)Nc2cc(OC)cc(OC)c2)C1=O (stereo not given),i,-5.8,-5.7,-3.1,37.0%,-1.5%
CC(C)=CCC/C(C)=C/CNC(=O)C[C@H]1C[C@H](C(=O)N2CCCCC2)[C@@]2(CCc3ccccc3)c3[nH]c4cc(CCC(=O)N(C)C)ccc4c3CCN2C1=O,i,4.3,-68.5*,1.4,2.9%,5.8%
COc1ccc(C(CNC(=O)COc2ccccc2)N2CCOCC2)cc1 (stereo not given),i,-25.2,-1.2,-22.8,-1.3%,2.4%
O=C(CCl)Nc1cc2[nH]c(=O)[nH]c2cc1Br,?,0.1,-100.7*,-7.9,-73.3%,?
CCc1cc(C(=O)Nc2ccc(OC)nc2)sc1C,i,-1.5,0.0,-4.3,6.2%,22.2%
C=CCN1C(c2ccc(Br)cc2)=CS/C1=C(\C#N)c1nnc(N2CCOCC2)n1-c1ccccc1,i,0.4,-73.4*,5.5,15.9%,-16.5%
Nc1ccc(C2CCCc3nonc32)c2nonc12 (stereo not given),i,-7.6,-22.0,-62.5*,-16.0%,-3.0%
CCC(=O)OCCNc1cc(SCCC(=O)OC)c2nonc2c1[N+](=O)[O-],i,-4.2,-99.1*,-14.2,24.1%,7.8%
O=C(Cc1ccccc1)Nc1c(C(=O)c2ccccc2)oc2ccccc12,·,4.1,·,·,·,·
COc1ccc(C(C#N)N2CCC(c3ccccc3)=N2)cc1OC (stereo not given),i,-2.9,-51.1*,-2.2,?,30.1%
O=C(NCCc1ccccc1)C1CCCN1C(=O)Nc1ccccc1 (stereo not given),i,-12.9,1.4,1.2,?,·
CC(C)CCN(C(=O)CCCSc1nc2ccccc2[nH]1)c1c(N)n(Cc2ccccc2)c(=O)[nH]c1=O,i,-1.2,-96.6*,7.6,-15.0%,1.1%
CCCCNCCCOc1cccc(Cl)c1Cl,i,-21.1,-63.8*,-81.2*,-32.3%,?
COc1cccc(CCNc2ccc(N3C(=O)CC(C)C3=O)cc2[N+](=O)[O-])c1 (stereo not given),i,2.5,2.4,-19.3,-13.5%,-5.9%
SMILES,ATXN viability,DRD3 agonist,IL1B secr inh,DRD3 antagonist,a7 integrin act,ATXN2 expr inh
CC1(C(=O)NS(=O)(=O)C2CC2)CCCN(C(=O)c2ccc(C(F)(F)F)cc2)C1 (stereo not given),i,3.2,34.4,4.5,·,3.1%
Cc1ccc(C)c(OCCOCCN2CCOCC2)c1,i,-18.1,-6.3,-56.0*,-1.0%,-7.1%
Cc1ccc(C)c(NC(=O)C(Sc2nc3ccc(C)cc3[nH]2)c2ccccc2)c1 (stereo not given),i,-8.1,-18.2,7.3,-60.0%,-37.7%
CN(C(=O)c1ccc(NC(=O)Cc2cccc([N+](=O)[O-])c2)cc1)C1CCCC1,?,2.1,?,17.9,2.9%,-11.3%
CCOC(=O)c1cc2c(=O)n3ccccc3nc2n(Cc2ccco2)c1=NC(=O)c1cccc(OC)c1,·,1.0,-55.2*,12.7,0.0%,-10.9%
COc1ccccc1-c1cc(NC(C)=O)c2ncc(-c3ccc(S(C)(=O)=O)cc3)n2c1,i,5.2,-2.2,16.9,·,-4.4%
O=[N+]([O-])c1cc2no[n+]([O-])c2cc1N1CCCCC1,5.32µM*,-7.1,-78.4*,?,-53.0%,9.47µM*
O=C(COc1ccc(S(=O)(=O)NC2CCCCC2)cc1Cl)Nc1ccc2c(c1)OCO2,i,-2.1,-58.8*,16.4,7.1%[7.66 µM],-15.2%
Cc1ccc(CN2CC(N3CCN(CCO)CC3)CS2(=O)=O)cc1 (stereo not given),i,-4.3,0.0,-61.4*,·,0.2%
C=CCc1ccc(OCCOCCN(C)C)c(OC)c1,i,-3.9,35.3,-70.9*,0.0%,8.6%
CC[C@@H]1C(c2ccccc2)=NN(c2ccc(Br)cc2)[C@H]1C(=O)N1CCOC1=O,·,-17.3,?,0.0,37.6%,-15.2%
CCCc1c(C(=O)OCC)nnc2c(-c3ccccc3)c(C)nn12,i,8.1,·,·,·,3.9%
Cc1ccc(Sc2ccc(/C=N/O)cc2[N+](=O)[O-])cc1,i,-12.8,3.5,-69.3*,-24.8%,-5.5%
COc1ccc(CCN2CC(=O)NC(=O)C2)cc1OC,i,3.1,-9.7,70.2,-7.9%,·
CCN1CCN(C(=S)Nc2ccc(Cl)c(Cl)c2)CC1,?,-31.0,-24.6,-50.5*,-22.9%,0.1%
COc1ccc(NC(=O)c2ccc3c(c2)N(C)CCS3)cc1,i,-7.9,-8.5,-10.6,4.2%,87.6%
COc1ccc(F)c(CN(C)CC2CCCN(CCc3ccc(F)cc3)C2)c1 (stereo not given),?,-20.3,-57.8*,8.3,-53.7%,?
CC(OC(=O)CNC(=O)c1sc2ccccc2c1Cl)c1ccccc1 (stereo not given),i,0.8,7.5,0.1,?,·
O=C(NCCc1ccccc1)c1cccc2c1C(=O)N(C1CCCCC1)C2,i,2.5,?,10.8,30.0%,12.3%
COc1cc(/C=C2\SC(=S)N(C(Cc3ccccc3)C(=O)O)C2=O)ccc1O (stereo not given),12.6µM*,-4.8,0.0,-26.7,-7.4%,·
CCCCCCCCCCCCCCCC[N+](C)(C)Cc1ccccc1,35.5µM*,-10.6,·,·,·,31.6µM*
COc1ccc(-c2nc(NC(=O)C3CC(=O)N(c4ccc5c(c4)OCCO5)C3)sc2C)cc1 (stereo not given),?,14.5,17.3,1.5,-50.5%,12.6µM*
COc1cccc2c1OC[C@@H](CO)[C@H]2N(C)C(=O)Nc1ccccc1,i,4.8,17.8,2.5,9.8%,-4.7%

# Screening results (PubChem)
